Source: PubChem BioAssay (NCI)
This is part of a sample that, as a whole, favours compounds with a hit. Of some 83,000 tested, about 20% had one in any assay.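 Step 1: grow cells in 96-well plates. Step 2: add test compound at a single concentration. Step 3: incubate 48 h. Step 4: record percent growth.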 Unmarked numbers belong to inactive results. Active and inactive are the calls of the source. The calls were made as follows: active = growth percent below 10; inactive = the rest.

Experiments:
Assay in all cases: NCI-60 one-dose screen, 48 h (100 = growth as untreated, 0 = no growth, -100 = all killed)
Conditions in all cases: 10 µM unless noted
[1] = tested on: NCI-H23 lung
[2] = tested on: NCI-H226 lung
[3] = tested on: NCI-H322M lung
[4] = tested on: HOP-62 NSCLC
[5] = tested on: NCI-H460 lung
[6] = tested on: NCI-H522 lung
[7] = tested on: A549/ATCC NSCLC
[8] = tested on: 786-0 renal
[9] = tested on: COLO 205 colon
[10] = tested on: DU-145 prostate
[11] = tested on: K-562 leukemia
[12] = tested on: MALME-3M melanoma
[13] = tested on: MDA-MB-231 breast
[14] = tested on: RXF 393 renal
[15] = tested on: SF-268 CNS
[16] = tested on: SF-295 CNS
[17] = tested on: SF-539 CNS
[18] = tested on: UACC-257 melanoma
[19] = tested on: M14 melanoma

Structure (SMILES)	growth [1]	growth [2]	growth [3]	growth [4]	growth [5]	growth [6]	growth [7]	growth [8]	growth [9]	growth [10]	growth [11]	growth [12]	growth [13]	growth [14]	growth [15]	growth [16]	growth [17]	growth [18]	growth [19]
COc1cnc2c(c1)C(=O)c1c-2n(CCCNC(C)C)c(=O)c2cc(Cl)ccc12	-64.5% (active)	25.5%	-35.7% (active)	-88.4% (active)	-82.9% (active)	-79.8% (active)	-84% (active)	-96.3% (active)	-89.8% (active)	-78.4% (active)	-80% (active)	-73.4% (active)	-79.7% (active)	-77.1% (active)	-64.2% (active)	-77.3% (active)	-97.3% (active)	48.2%	-83.4% (active)
O=C(O)C(CCc1ccccc1)NCc1ccccc1 (stereo unspecified)	94.9%	106%	103%	93.3%	116%	87%	99.7%	100%	97.3%	95.7%	113%	89.8%	91.4%	128%	98.4%	103%	89.8%	99.4%	79.6%
COc1cccc(-c2nc3sccn3c2-c2ccnc(NCCN3CCCN(C)S3(=O)=O)n2)c1	104%	78.9%	91.4%	111%	69.5%	95.9%	91.7%	73.3%	45.8%	74.2%		39.6%	84.9%	74.6%	103%	96.8%	92.5%	84.7%	
CCCCCCCCCCCCCC1=NC(C)(C)CN1C(C)C	-4.87% (active)	2.64% (active)	55.3%	-79.7% (active)	-52.2% (active)	-61.7% (active)	-50.2% (active)	-86.2% (active)	-62.9% (active)	9.58% (active)	-49.5% (active)	-48.9% (active)	-56.7% (active)	-65.9% (active)	-53.5% (active)	-52.8% (active)	-79.2% (active)	-57.5% (active)	-74.8% (active)
CN1CCCN(CCNc2nccc(-c3c(-c4cccc(O)c4)nc4sccn34)n2)S1(=O)=O	67.1%	72.4%	47.9%	84.4%	40.2%	59.3%	45.8%	42.2%	29.3%	54.7%		9.87% (active)	44.9%	41.3%	71.5%	57.8%	57.8%	36.8%	
CCNCCCn1c2c(c3ccc(Cl)cc3c1=O)C(=O)c1cc(OC)cnc1-2	28.8%	-6.31% (active)	45%	-18.8% (active)	-69.9% (active)	-10.2% (active)	25.7%	-95.4% (active)	8.78% (active)	-97.4% (active)	-84.2% (active)	74.2%	-72.6% (active)	8.86% (active)	-66% (active)	15.5%	12%	65.9%	40%
N#CCCn1cnc2c(N)ncnc21	101%	95.9%	123%	94.6%	108%	97.7%	99.9%	96.7%	120%	108%		125%	94.2%	120%	110%	102%	97.8%	102%	102%
COc1ccc(/C=C/C(=O)CCC(=O)O)cc1OC	109%	102%	97.4%	91.4%	111%	93.2%	103%	95.3%	106%	111%		102%	119%	116%	107%	104%	101%	105%	101%
CCOC(=O)C1=C(C(=O)OCC)N(c2cc(OC)c(OC)c(OC)c2)C(N)=C(C#N)C1c1cc(=O)[nH]c2ccccc12 (stereo unspecified)	104%	96.7%	97.3%	92.4%	105%	90.2%	105%	101%	111%	104%		104%	87.8%	99.5%	91.1%	94.3%	87.7%	101%	105%
CC[C@]1(O)C[C@H]2CN(CCc3c([nH]c4ccccc34)C(C(=O)OC)(c3cc4c(cc3OC)N(C)[C@H]3[C@@](O)(C(=O)OC)[C@H](OC(C)=O)[C@]5(CC)[C@@H]6C[C@@H]6CN6CC[C@]43[C@@H]65)C2)C1 (stereo partly specified)	19.8%	-25.3% (active)	53.8%	24.6%	10.7%	-9.66% (active)	19.8%	-8.75% (active)	-73.3% (active)	12.1%		20.5%	-12% (active)	35%	-4.98% (active)	-15.1% (active)	-22% (active)	68.2%	-72% (active)
CCOC(=O)Nc1ccc2nc(N3CCCCCC3)sc2c1	47.9%	54.3%	46.2%	33.2%	17.1%	-12.7% (active)	32%	40.2%	-7.85% (active)	22.4%		38.9%		14.4%	49%	23.5%	-1.3% (active)	64.3%	19.5%
CC1OC(n2c3ccccc3c3c4c(c5c6ccccc6[nH]c5c32)C(=O)N(CCN[C@H]2CCC[C@@H]2N)C4=O)CC(O)C1O (stereo partly specified)	33.8%	40.5%	54.2%	30.2%	2.3% (active)	16.9%	25.2%	50.2%		44.5%	10.2%	45.3%	37.5%	63%	33.5%	25.6%	35.3%	54.9%	36.1%
Cc1ccc([C@H]2c3[nH]c4ccccc4c3C[C@H]3C(=O)N(CCCCCCC(=O)NO)CC(=O)N23)cc1	63.8%	94.2%	55.6%	52.9%	48.7%	24.2%	85.6%	82.1%		60.5%	20.2%	19.5%	44.4%	51.5%	68.6%	67.4%	52.6%	50.5%	
COc1cc(NCC(O)CN(CC(C)C)CC(C)C)c2ncccc2c1 (stereo unspecified)	82%	74.9%	95.6%	84.8%	95.4%	55.9%	91.6%	85%		113%	59.6%	89.6%	85.5%	51.5%	98.5%	91.9%	102%	77.2%	87.7%
CCN(CC)c1ccc(/C=C2/NC(=O)NC2=O)cc1	44.6%	81.5%	79.1%	53.4%	20.6%	14.5%	59.1%	48%	3.89% (active)	64.3%		42%	57.5%	50.3%	57%	23.6%	6.57% (active)	72.9%	8.99% (active)
COc1ccc2c(c1)OC1=C(C(=O)OC1)C2c1cc(OC)c2c(c1)OCCO2 (stereo unspecified)	16.2%	-13.6% (active)	44.3%	24.1%	6.93% (active)	-10.7% (active)	18%	21.4%	-69.6% (active)	-13.7% (active)		62.9%	25%	37.7%	29.5%	7.02% (active)	3.93% (active)	61%	4.69% (active)
CCOC(=O)C1=C(C)NC(=S)NC1c1ccccc1 (stereo unspecified)	108%	91.6%	108%	101%	104%	91.6%	109%	101%	120%	109%		101%	-95.7% (active)	117%	91.7%	103%	97.2%	101%	107%
CNC(=O)c1c(NC(=O)c2cccc(C(F)(F)F)c2)sc2c1CCC(=O)C2	-1.79% (active)	1.92% (active)	15.4%	13.6%	10%	-28.3% (active)	13.6%	13.3%	-31.7% (active)	23.9%		-28.9% (active)	-41.2% (active)	-18.9% (active)	21.7%	-10.4% (active)	-30% (active)	-11% (active)	-10.9% (active)
COc1cc(CN2CCC(N3CCCC3=O)c3ccccc32)cc(OC)c1OC (stereo unspecified)	63%	85.9%	87.9%	95.5%	89.4%	55.3%	80.7%	80.4%		108%	46%	71.9%	90.4%	112%	91.6%	79.3%	93.7%	72.2%	92.9%
COc1cc(NC(=O)CSc2nc3ccc(Cl)cc3c(=O)n2Cc2ccccc2)cc(OC)c1OC	76.8%	46.4%	82.3%	91.3%	64.7%	57.7%	67.3%	58.5%	83.2%	72%		61.2%	44.6%	30.7%	59.3%	84.1%	-6.78% (active)	70%	73.4%
CC(C)(C)c1nn(-c2ccccc2)c2c1C(=O)CSC(c1ccccc1Cl)N2 (stereo unspecified)	38.3%	36.4%	35.1%	27.6%	22.4%	11.7%	39.8%	25.7%	2.17% (active)	26.7%		53.5%	66%	-10.4% (active)	50.4%	-13.4% (active)	15.7%	77.4%	11.2%
Nc1nc(N)c2cc(NCc3ccc(Cl)c(Cl)c3)ccc2n1	-88% (active)	-74.8% (active)	-79% (active)	-85.6% (active)	-75.7% (active)	-69.8% (active)	-90.2% (active)	-89.7% (active)		-94.8% (active)	-62.2% (active)	-64.9% (active)	-86.8% (active)	-82.7% (active)	-83.2% (active)	-80.5% (active)	-89.9% (active)	-83% (active)	-84% (active)
